HT1080NT lethal: kills 2HG-producing HT-1080-NT fibrosarcoma cells. AID 686970. HT-1080-NT fibrosarcoma viability, CellTiter-Glo ATP luminescence, 48 h. Potency, µM (top dose mostly 46.1 µM), without a hit: at the top dose activity, negative = less viability, hits mostly cytotoxic. hit rate 1.6% among 360,000;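 further: NT is the 2HG producing partner of a matched IDH1 knockdown line; 0% = DMSO-treated cells and -100% = media-only wells without cells; nearly all actives have a fitted effect of over 55% in size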
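Viability of the 2HG-overproducing fibrosarcoma line after 48 hours of compound exposure at 37 degrees C was determined by luminescence with CellTiter-Glo, and concentration-effect curves were then fitted and categorized.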
KB-V1 cytotox: kills drug-selected multidrug resistant KB-V1 cells; Potency, µM (titrated, usually from 46.1 µM), actives largely listed as cytotoxic; KB-V1 MDR cells viability, CellTiter-Glo, 72 h; hit rate 3.4% among 400,000; further: nearly all actives have a fitted effect of over 60% in size
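KB-V1 MDR subline cells in DMEM (phenol-red free, 10% FBS) exposed to compounds in qHTS concentration series for 72 h at 37 degrees C. Viability read by CellTiter-Glo luminescence; concentration-effect curves fitted after normalization and correction.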
KB-3-1 tox: KB-3-1 parental cell cytotoxicity. KB-3-1 viability, CellTiter-Glo ATP luminescence, 72 h. Potency, µM (titrated, usually from 46.1 µM), usual class: cytotoxic. hit rate 1.4% among 400,000. AID 1347075; further: nearly all actives have a fitted effect of over 60% in size
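Cytotoxicity in the drug-sensitive parental line KB-3-1 was scored as loss of CellTiter-Glo luminescence following 72 h incubation with compound. Values come from curve fitting of normalized concentration-response data.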
HT1080 IDH1KD tx: toxicity to HT-1080 IDH1 knockdown cells (counter line); HT-1080 IDH1 knockdown viability, ATP luminescence, 48 h; Potency, µM (series often up to 46.1 µM), inactives show top-dose activity, negative = toxicity, usual class: cytotoxic; hit rate 2% among 360,000;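 further: 0% = DMSO wells and -100% = cell-free medium wells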
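CellTiter-Glo luminescence after 48 h compound exposure at 37 degrees C of IDH1-knockdown HT-1080 cells in 5% FBS RPMI. %Activity scaled between DMSO wells and cell-free media wells, with curves fitted and assigned curve classes.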
An asterisk follows results filed as active; i = inactive; ? = inconclusive; · = no result given; ! = not confirmed by another sample; [ ] = remark or other dose. Rows were chosen to be rich in hits. Some 5.7% of all compounds tested hit in one or more screens of this group. The call rests on the fitted dose curve; in most records, active means well fitted curve in the direction sought with a large enough effect; inconclusive means small, poorly fitted or top-dose-only effect, or another doubt; inactive means no such curve, though single readings can be large; an effect the other way counts as inactive or inconclusive. Unless noted, on the % scale 0 is the no-effect control and ±100 the full control effect; potency means the concentration at half of the fitted maximal effect.

SMILES	HT1080NT lethal	KB-V1 cytotox	KB-3-1 tox	HT1080 IDH1KD tx
CCCCOCCCNC(=S)Nc1ccc(S(=O)(=O)N2CCOCC2)cc1	-11.7%	18.4µM*	?	-0.4%
CC(C)Cc1nn2cc(-c3cccc(Br)c3)nc2s1	·	i	i	·
COC(=O)c1ccc(N2CCC(c3cc(-c4ccc(OC)cc4)n[nH]3)CC2)c([N+](=O)[O-])c1	?	?	i	?
Cc1ccc(C(=O)Nc2cc(C(C)C)c(O)c(C(C)C)c2)cc1	1.2%	16.4µM*	?	-9.7%
CC(C)OP(=O)(OC(C)C)/C(C=O)=N\Nc1ccc([N+](=O)[O-])cc1	20.6µM*	i	?	16.4µM*
Cc1cccc(Cn2c(C)c(CNC3CCCCCC3)c(C(=O)O)c2C)c1	·	?	i	·
O=C(Nc1ccccc1)c1nc(S(=O)(=O)Cc2ccccc2F)ncc1Cl	·	i	i	·
Cc1cc(Br)ccc1NC(=O)c1coc(=O)c2ccccc12	·	i	i	·
Clc1cccc(Cl)c1Cn1cnc2c(N3CCCCCC3)ncnc21	-5.9%	8.2µM*	i	-4.0%
O=C(CN1C(=O)CCSc2ccccc21)Nc1ccc2c(c1)OCCO2	4.6%	13µM*	i	-22.8%
COC(=O)c1ccc(COC(=O)c2ccc(CS(=O)(=O)c3ccc(C)cc3)cc2)cc1	-0.7%	i	i	?
CCOc1ccc(-c2nonc2NC(=O)COc2ccccc2)cc1	·	i	i	·
CC(=O)NC1C(=O)N(CCc2ccccc2)c2ccc(Br)cc21 (configuration not stated)	0.4%	5.8µM*	i	-8.0%
CC(NC(=O)C(C)N1CCN(S(=O)(=O)c2ccccc2)CC1)c1ccccc1 (configuration not stated)	-4.6%	14.6µM*	i	5.6%
c1ccc(-c2nnc(-c3ccccn3)nc2NC2CCCCC2)cc1	?	?	16.4µM*	?
C=CC[n+]1cccc2cccc(O)c21	·	i	i	·
COc1ccccc1OCCn1cc(/C=C(\C#N)C(=O)NCc2cccs2)c2ccccc21	-1.1%	18.4µM*	i	-0.7%
CCOc1cccc(/C=N/NC(=S)Nc2ccccc2[N+](=O)[O-])c1O	?	i	i	16.4µM*
CCn1c(SCc2nc3ccccc3[nH]2)nnc1-c1cccnc1	2.3%	?	i	-0.4%
Cc1ccc(C(=O)c2ccccc2C(=O)OCC(=O)Nc2cccc([N+](=O)[O-])c2)cc1	0.8%	23.1µM*	i	0.3%
COc1cccc(C(=O)NC(=S)NCc2ccco2)c1	6.4%	i	i	2.6%
CCc1cc2cc(C(=O)N3CCN(c4ccccc4)CC3)sc2s1	10.1%	i	i	9.7%
COc1cc(NC(C(=O)Nc2cccc(C(C)=O)c2)c2ccccc2)cc(OC)c1OC (configuration not stated)	-4.3%	4.61µM*	?	-3.1%
CCCc1cc(=O)n2[nH]cc(-c3ccc(Cl)cc3)c2n1	?	7.31µM*	16.4µM*	?
Cc1cc(N2CCN(C)CC2)ccc1NC(=O)c1ccc(-c2ccc(Cl)cc2)o1	23.1µM*	i	i	23.1µM*
SMILES	HT1080NT lethal	KB-V1 cytotox	KB-3-1 tox	HT1080 IDH1KD tx
CC(=O)Nc1cc(-c2nn(C)c(=O)c3ccccc23)ccc1N1CCOCC1	-1.3%	i	i	11.8%
Cc1nn(C)c(Cl)c1S(=O)(=O)N1CCC(CO)(CCc2ccccc2)CC1	-12.9%	23.1µM*	?	?
COc1ccc(NC(=O)/C(=C\c2ccco2)NC(=O)c2ccco2)cc1	2.5%	i	i	0.2%
C=C(C)COc1ccc2c(CC)cc(=O)oc2c1C	-0.8%	20.6µM*	?	-7.9%
O=C(CSc1ccc(-c2ccc(F)cc2)nn1)N1CCCCC1	?	i	i	?
COc1ccc(N2CCN(C(=O)CNC(=O)Cc3ccc(Cl)cc3)CC2)cc1	?	10.3µM*	14.6µM*	20.6µM*
CCOC(=O)C1=C(Nc2ccccc2)CC(C)(O)C(C(=O)OCC)C1c1ccccc1 (configuration not stated)	6.8%	?	i	12.5%
CCN(CC)S(=O)(=O)c1cc(C(=O)NC2CCCCC2)ccc1C	0.5%	13µM*	i	-1.5%
CCc1ccccc1NC(=O)C(=O)NCCc1sc(-c2cccc(C)c2)nc1C	·	?	i	·
CCNc1ccc(C(=O)OCC)cc1NC(=O)c1cccc(S(=O)(=O)N(C)c2ccccc2)c1	14.2%	i	i	14.1%
O=C(c1ccccc1)c1nn(-c2ccc(Cl)cc2)c(=O)cc1C(F)(F)F	18.4µM*	18.4µM*	?	20.6µM*
COCCn1nnnc1C(c1ccccn1)N1CCN(c2cc(Cl)ccc2C)CC1 (configuration not stated)	-0.1%	i	i	-8.3%
COc1ccccc1/C=C/c1nc(C#N)c(N2CCN(C)CC2)o1	·	i	i	·
O=C(Nc1nc2ccc(F)cc2s1)c1ccccn1	?	i	?	8.2µM*
Cc1cc(OC(C)C(=O)Nc2c(C(=O)c3ccc(F)cc3)oc3ccccc23)ccc1Cl (configuration not stated)	·	i	i	·
CC1CCCN(CCCNC(=O)c2cc3c(Cl)nc4ccccc4c3s2)C1 (configuration not stated)	?	i	i	23.1µM*
Cc1ccc(C(=O)Nc2ccccc2C(=O)O)cc1S(=O)(=O)N1CCCCCC1	·	i	i	·
CC1(C)Cc2ccccc2-c2nnc(SCC(=O)Nc3ccc4c(c3)OCO4)n21	0.9%	4.11µM*	i	-2.3%
Cc1ccc(C(=O)Nc2ccc(Cl)cn2)cc1	15.8µM*	6.51µM*	?	10µM*
S=C(Nc1ccccc1)Nc1nc2ccccc2n1CCOc1ccccc1	?	14.6µM*	i	?
CC1=Nc2cc(C(=O)O)ccc2Sc2ccc(C)cc21	-1.1%	i	i	0.0%
CCOc1ccc(/C=C/C(=O)c2c(O)c3ccccc3oc2=O)cc1	-12.1%	11.6µM*	i	?
CCCc1cc(C(=O)Cc2ccc(F)cc2)c(O)cc1O	23.1µM*	i	i	20.6µM*
O=C1NC(c2cccc3ccccc23)Nc2ccccc21 (configuration not stated)	1.3µM*	0.651µM*	0.411µM*	0.731µM*
COc1ccccc1CNC(=O)CN1C(=O)CSc2ccc(S(=O)(=O)N3CCCCC3)cc21	·	i	i	·
CCn1nc(C)cc1C(=O)N1CCc2c([nH]c3ccccc23)C1c1cc(F)ccc1F (configuration not stated)	?	?	?	23.1µM*
